Assay outcomes (PubChem)
The entries come from a sample that favours hits as a whole.
Pf Dd2 growth: Plasmodium falciparum Dd2 growth inhibition; P. falciparum Dd2 growth, SYBR Green, 72 h; Potency, µM (titrated, usually from 28.9 µM), actives largely listed as inhibitors; 4.3% of 120,000 active; AID 1347417; active = well fitted inhibition curve with a large enough effect; note: nearly all actives have a fitted effect of over 65% in size
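Infected erythrocytes (Dd2, 0.3% parasitemia, 2.5% hematocrit final) are added to compound in RPMI-1640/Albumax II medium, grown 72 h at 37C in low oxygen, then lysed with saponin/Triton-X containing SYBR Green and read by fluorescence.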
Each line names hits and unclear results; the compound was inactive in the other large screens; ! = a repeat was not active.

CN(C)CCNC(=O)C1(CCO)CC12CCOCC2 (stereo not given)	none
CS(=O)(=O)N1CCCCCNC(=O)[C@@H]2CCCC[C@@H]21	none
C=CCNC(=O)c1cn2c(n1)CN([S+](=O)([O-])c1cccc(C(F)(F)F)c1)CC2	none
CCCOc1ccccc1C1C(C(=O)Nc2ccccc2)=C(C)Nc2nnnn21 (stereo not given)	none
CN(C)Cc1nnc(C2CCN(C(=O)c3cn[nH]c3-n3cnnn3)CC2)n1C	none
CCn1cnnc1CC1CCN(S(=O)(=O)c2ccc3c(c2)CCC3)C1 (stereo not given)	none
C[S+](=O)([O-])N1CCCC(c2nnc3n2CCNC3)C1 (stereo not given)	none
CCn1cc(C(=O)NCCCN2CCCC(C)C2)c(=O)c2cc(S(=O)(=O)N(C)C3CCCCC3)ccc21 (stereo not given)	Pf Dd2 growth 1µM
O=C(C1CC1)N1CCN(C2CCN(Cc3ccccn3)C2=O)CC1 (stereo not given)	none
CN(C)C[C@@H]1CN(S(C)(=O)=O)C[C@H]1NC(=O)c1ccc(Cn2ccnc2)o1	none
Cc1cccc(O[C@H]2COCCN(S(=O)(=O)c3c(C)noc3C)C2)n1	none
Cc1noc(C)c1CC(=O)N1CCCC(COc2ccccc2C(=O)NC(C)C)C1 (stereo not given)	none
Cc1ccc(C(=O)Nc2nc3n(n2)C(c2ccccc2)C=C(c2ccccc2)N3)cc1 (stereo not given)	Pf Dd2 growth 11µM
CN(C)CC(=O)N1Cc2ccccc2CC2(CCCCN2C)C1 (stereo not given)	none
C[S+](=O)([O-])N1C[C@H](C(=O)N2CCN(c3ccccn3)CC2)C[C@@H]1c1ccc(F)cc1	none
CCOc1ccc(C(=O)NCCn2cc(SCC(=O)Nc3ccccc3)c3ccccc32)cc1	Pf Dd2 growth 4.5µM
CC(=O)N1Cc2ccccc2CC2(CCCN2CC2CCOCC2)C1 (stereo not given)	none
COc1cccc(-c2nc(N3CCOCC3)cc3c2CN(CC2CC2)C3=O)c1OC	none
CC(C)c1ccc(CC(=O)N2CCCc3ncc(C(=O)Nc4cccnc4)cc32)cc1	Pf Dd2 growth 0.63µM
COC[C@@H]1CN(C(=O)c2ccccc2OC)C[C@H]1c1ccncc1	none
CCc1ocnc1C(=O)N1CCC2(CC1)CC(c1ccccc1)CN(C)C2 (stereo not given)	none
CCOC(=O)c1ccc(NC(=O)CC2Nc3ccccc3NC2=O)cc1 (stereo not given)	Pf Dd2 growth 13µM
COc1ccc(CNC(=O)Cc2c(C)c3cc4c(C)coc4c(C)c3oc2=O)cc1	none
COc1ccccc1-c1ncc[nH]1	none
CCN(CC)Cc1ccc2c(c1)CN(C(=O)c1cccc(F)c1)CCO2	Pf Dd2 growth 6.3µM
COCCN1C(=O)c2ccccc2C(C(=O)Nc2ccc(C(N)=O)cc2)C12CCCCC2 (stereo not given)	none
COC(=O)c1ccccc1NC(=O)C1CCCN(c2ncnc3onc(C)c23)C1 (stereo not given)	none
CC(C)C[C@@H]1N[C@H](C(=O)NCCN(C)C)Cc2cn(Cc3ccncc3)c3cccc1c23	Pf Dd2 growth 13µM
O=C(NCc1cccs1)c1csc(N2CCN(c3ccc(F)cc3)CC2)n1	none
O=C(Cn1ccn2nc3c(c2c1=O)CCCC3)Nc1ccc(C(F)(F)F)cc1	none
COc1ccc(NC(=O)c2sc3nc4c(cc3c2N)CN(Cc2ccccc2)CC4)cc1OC	none
Cc1ccc(CNc2ccc3nnc(C4CCC4)n3n2)o1	Pf Dd2 growth 7.1µM
CC(C)Nc1ccc2nnc(C3CCC3)n2n1	none
CCOc1ccccc1NC(=O)C1CN(S(=O)(=O)C2CC2)CC12CCCCC2 (stereo not given)	none
Cc1ncccc1C(=O)N1CC(Oc2ccc(-c3nc(-c4ccccc4)no3)cc2)C1	none
CCOC(=O)c1c(NC(=O)c2ccc(S(=O)(=O)N(C)C)cc2)sc2c1CCN(C)C2	none
CCN1C(=O)CCC2(C(=O)Nc3ccc(C)cc3)CCCC=C12 (stereo not given)	none
O=C(CN1C(=O)NC2(CCOCC2)C1=O)Nc1cccc(F)c1	none
C[S+](=O)([O-])NCCn1ccc2cc(OC3CCN(c4ncc(F)cn4)CC3)cnc21	none
COCC(=O)N1C[C@@H]2C[C@H]1C(=O)N(Cc1ccc(OC)cc1)c1ccccc1O2	none
COc1ccccc1CNC(=O)c1ccc2c(c1)N(C)C1CCCCN1C2=O (stereo not given)	none
CCCN(CCC)CC(O)Cn1cc(/C=C/C(=O)c2ccc(C)cc2)c2ccccc21 (stereo not given)	Pf Dd2 growth 1.12µM
COc1ccccc1N1CCN(S(=O)(=O)c2cc3[nH]c(=O)c(=O)[nH]c3cc2C)CC1	none
CC(C)c1ccc(C(=O)NCc2ccnc3[nH]ccc23)cc1	none
COc1cccc(CC(=O)N2CC(Oc3ccc(-c4nc(-c5ccccc5)no4)cc3)C2)c1	none
O=C1NC(C(=O)NCc2cccc(C(F)(F)F)c2)Cn2cccc21 (stereo not given)	none
CCCCN1C(=O)c2[nH]nc(-c3ccccc3O)c2C1c1cc(Br)c(O)c(OC)c1 (stereo not given)	none
C#CCNC(=O)c1nc(-c2ccc(Cl)nc2)c2ccccn12	none
COC(=O)[C@@H]1Cc2ncn(Cc3ccc(OC)cc3)c2CN1C(=O)c1ccc(F)cc1	none
Cn1nccc1C(=O)N[C@@H]1CN(c2ncccn2)C[C@H]1CO	Pf Dd2 growth 2.51µM
Cc1cccc(O[C@H]2COCCN(Cc3nccn3C)C2)n1	Pf Dd2 growth 11µM
COc1ccc(OC2CN(Cc3cccc4ccccc34)C2)cc1	none
O=C(CSc1nc2c([nH]c3ccccc32)c(=O)n1-c1ccccc1F)Nc1ccccc1C(F)(F)F	Pf Dd2 growth 10µM
CN1CCN(C(=O)NCc2cccc(F)c2)CC12CCNC(=O)CC2 (stereo not given)	none
CC(C)c1ccc(NC2=N[C@H]3[C@@H](O)[C@H](O)C[C@H](C(=O)NC4CCCC4)[C@H]3S2)cc1	none
O=C([C@@H]1C[C@H](Oc2ccccc2)CN1S(=O)(=O)c1ccccc1)N1CCCC1	none
COc1ccc(C(=O)Nc2ccc(C(O)[C@H]3COCC(=O)N3CC(C)C)cc2)cc1 (stereo not given in full)	none
CCN(CC)c1ncccc1CNC(=O)COC	none
COc1ccc2[nH]c3c(c2c1)CCNC31CCN(C(=O)C2CC=CC2)CC1	none
COc1ccc(OC)c(Nc2sc(C(=O)c3ccccc3)c(N)c2S(=O)(=O)c2ccccc2)c1	Pf Dd2 growth 8.9µM
COc1ccc(F)cc1C(=O)N1CCC2(CC1)CNC(C(=O)O)C2 (stereo not given)	none
Cc1cc(Nc2cccc(Cl)c2)nc2ccc(NC(=O)c3ccc(F)cc3Cl)cc12	none
CN(C)Cc1cc(CC2(NC3CCC3)COC2)no1	none
Cc1noc(C)c1S(=O)(=O)N1CCCN(S(=O)(=O)c2ccccc2)CCC(=O)NCC1	none
COc1ccc(NC(=O)N2CCc3c(C(=O)NCCN4CCCCCC4)cccc32)cc1	Pf Dd2 growth 2.8µM
CCN(C(=O)CN1C(=O)NC2(CCOCC2)C1=O)c1cccc(C)c1	none
C=CCNC(=O)N[C@H]1C[C@@H](C(=O)N[C@@H](C(=O)OC)C(C)C)N(C(=O)CSC)C1	none
Cc1ccc(OC2(C(=O)NCc3cccc(N(C)C)c3)CCNCC2)cc1	none
